Records with an inconclusive call do not appear. Active and inactive are the calls of the source. Unless noted, calls follow the shape of the dose curve; as a rule, active = well fitted curve in the direction sought with a large enough effect in the repeat runs; inconclusive = weak or mixed curves; inactive = no such curve, though single readings can be large; an effect the other way counts as inactive or inconclusive.
Legend:
[1] = qHTS RealTime-Glo MT Cell Viability Assay in HEK293 cells - 0 hour (AID 1224880); also: top concentration of the series differs between compounds; nearly all actives have a fitted effect of over 45% in size
In short: (§1)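 Measured as luminescence from the same continuously cultured HEK293 wells at successive time points (0, 8, 16, 24, 32, 40 h) after compound addition. Reagent present from seeding; dosing at 5 h; incubation 37 C.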

[2] = A CellTox Green Cytotoxicity Assay to monitor cytotoxicity in HEK293 cells - 32 hour (AID 1224881); also: nearly all actives have a fitted effect of over 40% in size
In short: (§2)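 Homogeneous no-lysis format: HEK293 cell suspension mixed with CellTox Green reagent, seeded, incubated 5 h at 37 C/5% CO2, then dosed by pintool with compound in DMSO.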

[3] = A CellTox Green Cytotoxicity Assay to monitor cytotoxicity in HepG2 cells - 0 hour (AID 1224882); also: nearly all actives have a fitted effect of over 35% in size
In short: (§3)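 Fluorescent DNA-binding dye, 600 HepG2 cells/well, 5 h preincubation then compound in DMSO; same plates read at 0–40 h, 37 C.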

[4] = A CellTox Green Cytotoxicity Assay to monitor cytotoxicity in HEK293 cells - 8 hour (AID 1224884); also: nearly all actives have a fitted effect of over 35% in size
In short: as §2

[5] = qHTS RealTime-Glo MT Cell Viability Assay in HepG2 cells - 16 hour (AID 1224885); also: nearly all actives have a fitted effect of over 50% in size
In short: (§4)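 Cell number in HepG2 cultures estimated from NanoLuc luminescence generated by metabolic reduction of a prosubstrate by living cells. The homogeneous, nonlytic format allowed repeated reads at 0, 8, 16, 24, 32 and 40 h of compound exposure.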

[6] = qHTS RealTime-Glo MT Cell Viability Assay in HEK293 cells - 24 hour (AID 1224886); also: top concentration of the series differs between compounds; nearly all actives have a fitted effect of over 50% in size
In short: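 Homogeneous bioluminescent viability format in HEK293 cells (600 cells/well). Following 5 h at 37 C/5% CO2, 23 nL compound was pintooled; the signal was measured repeatedly during 40 h incubation.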

[7] = qHTS RealTime-Glo MT Cell Viability Assay in HEK293 cells - 8 hour (AID 1224887); also: top concentration of the series differs between compounds; nearly all actives have a fitted effect of over 50% in size
In short: as §1

[8] = A CellTox Green Cytotoxicity Assay to monitor cytotoxicity in HEK293 cells - 16 hour (AID 1224888); also: nearly all actives have a fitted effect of over 35% in size
In short: as §2

[9] = qHTS RealTime-Glo MT Cell Viability Assay in HepG2 cells - 0 hour (AID 1224889); also: nearly all actives have a fitted effect of over 50% in size
In short: as §4

[10] = A CellTox Green Cytotoxicity Assay to monitor cytotoxicity in HepG2 cells - 8 hour (AID 1224890); also: nearly all actives have a fitted effect of over 45% in size
In short: as §3

[11] = qHTS assay to identify small molecule antagonists of the estrogen receptor alpha (ER-alpha) signaling pathway using the BG1 cell line in the presence of 0.1 nM 17-beta-estradiol - cell viability counter screen (AID 1259241); also: nearly all actives have a fitted effect of over 40% in size
In short: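 Cytotoxicity counter-screen: live-cell protease activity measured by fluorescence (30 min reagent step) in the same wells. Cells were VM7Luc4E2 with endogenous ER-alpha and ERE-driven luciferase, treated 22 hr at 37C alongside 0.1 nM 17beta-estradiol final.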

[12] = qHTS assay to identify small molecule antagonists of the androgen receptor (AR) signaling pathway using the MDA cell line in the presence of 0.5 nM R1881 - cell viability counter screen (AID 1259242); also: nearly all actives have a fitted effect of over 45% in size
In short: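 Human breast carcinoma MDA-kb2 cells, cultured without CO2, receive compounds alongside 0.5 nM (final) R1881 agonist. After 16 hr at 37C, viability is taken as live-cell protease signal.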

[13] = qHTS assay to identify small molecule HDAC inhibitors (AID 1259364);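 also: wild-type HCT-116 cells with endogenous class I/II HDAC activity; top concentration of the series differs between compounds; nearly all actives have a fitted effect of over 45% in size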
In short: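 After a 2 hr compound incubation (37C, 5% CO2), HCT-116 cells seeded at 1,500/well the day before received HDAC-Glo reagent; signal read as luminescence after 30 min at room temperature.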

[14] = qHTS assay to identify small molecule HDAC inhibitors - cell viability counter screen (AID 1259365)
In short: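 CellTiter-Glo luminescence (30 min, room temperature) reported viability after a 2 h compound exposure at 37 C. Cells: wild-type HCT-116, 1,500 per well, seeded the night before.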

[15] = qHTS assay to identify small molecule agonists of the sonic hedgehog signaling (Shh) pathway - cell viability counter screen (AID 1259366); also: nearly all actives have a fitted effect of over 50% in size
In short: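 Cytotoxicity counter screen: CellTiter-Fluor reagent added after 23 h compound exposure, then 1 h at 37C and fluorescence read. Cells were 3T3 Gli1-Luc, seeded 2,000 per well and dosed 4 h post-plating.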

[16] = qHTS assay to identify small molecule antagonists of the sonic hedgehog signaling (Shh) pathway - cell viability counter screen (AID 1259367); also: nearly all actives have a fitted effect of over 55% in size
In short: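 Cytotoxicity was assessed in parallel with Shh reporter activity by measuring live-cell protease fluorescence (CellTiter-Fluor) in NIH/3T3 cells stably carrying Gli1-Luc, treated with compound under conditioned medium stimulation for 23 hr plus 1 hr reagent incubation.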

[17] = A CellTox Green Cytotoxicity Assay to monitor cytotoxicity in HepG2 cells - 32 hour (AID 1224883); also: nearly all actives have a fitted effect of over 50% in size
In short: as §3

[18] = biological target: Estrogen receptor (Homo sapiens) (UniProt P03372); test: qHTS assay to identify small molecule antagonists of the estrogen receptor alpha (ER-alpha) signaling pathway using the BG1 cell line in the presence of 0.1 nM 17-beta-estradiol (AID 1259244); also: nearly all actives have a fitted effect of over 50% in size
Chain of Estrogen receptor (Homo sapiens) (P03372 whole entry, looked up): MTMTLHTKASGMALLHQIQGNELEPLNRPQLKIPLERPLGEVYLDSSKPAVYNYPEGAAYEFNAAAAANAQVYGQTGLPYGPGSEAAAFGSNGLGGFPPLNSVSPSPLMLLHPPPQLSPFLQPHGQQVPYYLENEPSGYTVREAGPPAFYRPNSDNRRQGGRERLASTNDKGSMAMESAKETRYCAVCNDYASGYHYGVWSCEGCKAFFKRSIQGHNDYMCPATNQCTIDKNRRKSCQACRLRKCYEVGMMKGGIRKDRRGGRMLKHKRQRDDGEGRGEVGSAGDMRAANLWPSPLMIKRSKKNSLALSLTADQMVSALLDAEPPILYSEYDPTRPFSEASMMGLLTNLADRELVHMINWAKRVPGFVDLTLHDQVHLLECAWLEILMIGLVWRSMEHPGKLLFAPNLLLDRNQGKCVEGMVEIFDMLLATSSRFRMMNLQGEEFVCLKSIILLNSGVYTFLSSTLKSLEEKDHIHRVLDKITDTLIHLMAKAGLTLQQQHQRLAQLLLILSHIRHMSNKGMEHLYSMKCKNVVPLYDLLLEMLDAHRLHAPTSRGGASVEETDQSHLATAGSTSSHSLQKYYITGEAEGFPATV
In short: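 Seeding of stripped-serum-adapted VM7Luc4E2 cells, 24 h attachment, compound transfer, then 0.1 nM final 17beta-estradiol; after 22 h incubation, ONE-Glo reagent and luminescence reading.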

[19] = qHTS assay to identify small molecule phospholipidosis (PLD) inducers (AID 1259344; active = well fitted curve in the direction sought with a large enough effect; an effect the other way counts as inactive or inconclusive)
In short: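 Cells (HepG2, 900 per well) attach for 4 h, receive LipidTOX Red and compound together, incubate 24 h at 37 C, are fixed 30 min with paraformaldehyde/Hoechst, then imaged at one site per well.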

[20] = biological target: Androgen receptor (Homo sapiens) (UniProt P10275); test: qHTS assay to identify small molecule antagonists of the androgen receptor (AR) signaling pathway using the MDA cell line in the presence of 0.5 nM R1881 (AID 1259243); also: nearly all actives have a fitted effect of over 50% in size
Chain of Androgen receptor (Homo sapiens) (P10275 whole entry, looked up): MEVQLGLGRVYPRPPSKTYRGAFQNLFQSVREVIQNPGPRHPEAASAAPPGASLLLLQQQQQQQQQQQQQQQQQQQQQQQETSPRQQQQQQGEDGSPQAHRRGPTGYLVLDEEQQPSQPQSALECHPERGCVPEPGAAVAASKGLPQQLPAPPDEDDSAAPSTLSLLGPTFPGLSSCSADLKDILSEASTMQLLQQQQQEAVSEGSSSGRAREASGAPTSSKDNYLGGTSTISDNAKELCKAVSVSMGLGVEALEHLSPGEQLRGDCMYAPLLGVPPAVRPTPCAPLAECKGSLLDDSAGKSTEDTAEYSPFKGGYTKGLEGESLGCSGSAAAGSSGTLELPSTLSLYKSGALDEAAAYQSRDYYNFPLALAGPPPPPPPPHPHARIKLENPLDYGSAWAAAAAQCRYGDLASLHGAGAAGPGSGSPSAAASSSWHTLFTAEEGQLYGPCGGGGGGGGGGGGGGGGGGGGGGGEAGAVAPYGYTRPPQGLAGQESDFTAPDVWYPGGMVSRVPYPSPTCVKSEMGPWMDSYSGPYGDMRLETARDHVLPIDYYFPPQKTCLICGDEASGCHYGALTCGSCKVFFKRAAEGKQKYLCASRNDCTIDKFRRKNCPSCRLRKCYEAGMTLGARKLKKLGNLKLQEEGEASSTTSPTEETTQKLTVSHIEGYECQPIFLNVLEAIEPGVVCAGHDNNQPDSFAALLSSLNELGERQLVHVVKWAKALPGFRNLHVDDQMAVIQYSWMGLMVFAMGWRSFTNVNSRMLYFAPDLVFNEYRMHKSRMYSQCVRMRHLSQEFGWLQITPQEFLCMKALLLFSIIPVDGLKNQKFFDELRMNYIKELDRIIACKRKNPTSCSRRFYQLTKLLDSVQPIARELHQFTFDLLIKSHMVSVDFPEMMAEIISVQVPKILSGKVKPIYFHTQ
In short: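 Cells: MDA-kb2 (MMTV-luc). Stimulus: 0.5 nM R1881. Time: 16 hr, 37C, no CO2. Detection: ONE-Glo luminescence after 30 min at RT.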
% is scaled to controls: 0 for no effect and ±100 for the full control effect.

NC(=S)Nc1cccc2ccccc12
inactive: activity change, negative = cytotoxicity [1] 29.3% [at 6.97 µM] | cytotoxicity increase [2] -1.04% [at 6.97 µM] | cytotoxicity [3] 5.93% [at 6.97 µM] | cytotoxicity increase [4] 15.1% [at 6.97 µM] | activity change, negative = cytotoxic [5] -0.289% [at 6.97 µM] | activity change, negative = cytotoxicity [6] 15.9% [at 6.97 µM] | activity change, negative = cytotoxicity [7] 11.2% [at 6.97 µM] | activity change [8] 0.057% [at 6.97 µM, stronger effect = higher value] | activity change, negative = cytotoxicity [9] 6.18% [at 6.97 µM] | cytotoxicity increase [10] 0.879% [at 6.97 µM] | activity change, negative = cytotoxicity [11] 7.82% [at 8.39 µM] | viability change, negative = cytotoxic [12] 0.661% [at 8.39 µM] | activity change, negative = inhibition [13] 2.32% [at 8.39 µM] | activity change, negative = cytotoxicity [14] -1.1% [at 8.39 µM] | viability change, negative = cytotoxic [15] -0.646% [at 8.39 µM] | viability change, negative = cytotoxic [16] 0.784% [at 8.39 µM]

CCCCCCCCCCCCI
inactive: outcome [1] | Potency [2] | Potency [3] | Potency [17] | outcome [5] | Potency [6] | Potency [7] | Potency [8] | Potency [9] | Potency [10] | outcome [11] | outcome [12] | Potency [13] | outcome [14] | Potency [15] | outcome [16]

CCCOc1ccccc1-c1nc2n[nH]nc2c(=O)[nH]1
inactive: outcome [1] | Potency [2] | Potency [3] | Potency [17] | Potency [4] | Potency [7] | Potency [8] | Potency [9] | Potency [10] | outcome [11] | outcome [12] | outcome [18] | Potency [19] | Potency [13] | outcome [14] | Potency [15] | outcome [16]

C#CC(O)CCCCC (stereo not drawn)
inactive: outcome [1] | Potency [2] | Potency [3] | Potency [4] | outcome [5] | Potency [6] | Potency [7] | Potency [8] | Potency [9] | Potency [10] | outcome [11] | outcome [12] | Potency [13] | outcome [14] | Potency [15] | outcome [16]

CCCCCCOC(=O)c1ccccc1O
inactive: outcome [1] | Potency [2] | Potency [3] | Potency [17] | outcome [5] | Potency [6] | Potency [7] | Potency [8] | Potency [9] | Potency [10] | outcome [11] | outcome [12] | Potency [20] | outcome [18] | Potency [13] | outcome [14] | Potency [15] | outcome [16]

— PubChem BioAssay (Tox21)
